# Source: PubChem BioAssay (National Center for Advancing Translational Sciences (NCATS))
# D1 antag = Antagonist of Human D 1 Dopamine Receptor: qHTS. HEK293 TREx D1 cells, calcium flux, dopamine EC80; hits give low values. activity change, negative = inhibition, % at 10 µM. actives 3.2% (n = 360,000); in the data active = activity change below about -30%; also: % is scaled to controls: 0 for no effect and ±100 for the full control effect
#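 Cells carrying a force-coupled, tetracycline-inducible human D1 receptor report calcium flux. Each well gets a 10 s baseline, compound with 180 s monitoring, then an EC80 dopamine stimulus with a second 180 s kinetic read.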
# D3 antag = qHTS of D3 Dopamine Receptor Antagonist: qHTS; D3R cells, DiscoveRx beta-arrestin luminescence, antagonist mode; hits give low values; max response, negative = inhibition, %; actives 2.5% (n = 360,000); AID 652054, 2013; in the data active = max response below about -50%; inconclusive = no clear call, values can overlap the other calls; also: % is scaled to controls: 0 for no effect and ±100 for the full control effect
#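 Cells expressing the human receptor were seeded at 1500 cells/well, incubated overnight at 37 degrees C in 5% CO2, then exposed to library compounds with dopamine controls for 90 minutes at 37 degrees C before luminescent detection.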
# ERG-DNA inh = qHTS for Small Molecule Inhibitors of the ERG Ets/DNA interaction | Transcriptional regulator ERG (Homo sapiens), P11308 | fluorescence polarization, His-ERG Ets domain / labelled DNA | Potency, µM (series often up to 76.9 µM), inactives show top-dose FP activity, negative = inhibition, most hits filed as inhibitors | actives 0.028% (n = 370,000) | AID 624246, 2012; active = well fitted inhibition curve with a large enough effect in the polarisation, with a control signal flat; inconclusive = small, poorly fitted or top-dose-only effect, or effect the other way, or a change in a side signal; inactive = no such curve, though single readings can be large or run the other way; the % refers to the polarisation;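 also: polarization taken with two DNA probes labelled with fluorescein and Texas red; potency is read from the fitted curve at half-maximal effect; % of control where 0% means no effect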
# Target sequence (P11308 whole entry, looked up, the tested form may be a part): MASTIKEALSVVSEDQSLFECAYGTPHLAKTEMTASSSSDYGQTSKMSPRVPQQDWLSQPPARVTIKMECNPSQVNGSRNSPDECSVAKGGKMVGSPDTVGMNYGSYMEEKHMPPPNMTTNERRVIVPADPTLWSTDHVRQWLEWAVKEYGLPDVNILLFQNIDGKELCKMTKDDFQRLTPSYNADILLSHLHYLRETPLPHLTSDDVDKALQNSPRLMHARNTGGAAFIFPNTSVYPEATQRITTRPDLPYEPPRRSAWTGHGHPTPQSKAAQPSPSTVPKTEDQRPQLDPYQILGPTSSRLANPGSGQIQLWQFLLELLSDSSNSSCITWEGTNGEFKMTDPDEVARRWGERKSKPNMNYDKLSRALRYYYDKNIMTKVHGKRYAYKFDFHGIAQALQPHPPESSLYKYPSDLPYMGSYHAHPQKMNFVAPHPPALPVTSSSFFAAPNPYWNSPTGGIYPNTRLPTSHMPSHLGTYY
#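 His-tagged ERG Ets domain (1 uM in the protein solution; 300mM KCl, 50mM Tris-HCl, 1mM EDTA, 1mM DTT, pH 7.5) received compound, then a probe mix of 5 nM fluorescein-DNA and 100nM Texas-615-DNA. Fluorescence polarization was read for both dyes.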
# D1 potentiator = Potentiators of Human D1 Dopamine Receptor: qHTS; D(1A) dopamine receptor (Homo sapiens), P21728; HEK293 TREx D1 cells, calcium flux, dopamine EC20 potentiation; potentiation, % at 10 µM; actives 0.036% (n = 360,000); in the data active = potentiation above about 30%; also: 0% is about no effect
# DRD3 agonist = qHTS of D3 Dopamine Receptor Agonist: qHTS; D(3) dopamine receptor (Homo sapiens), P35462; D3R DiscoveRx beta-arrestin cells, luminescence, 90 min; max activation, %; actives 0.58% (n = 410,000); in the data active = max activation above about 30%; also: 0% is about no effect
#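 Cells at 1500/well, incubated overnight, then treated with pinned compounds (dopamine as control) for 90 min at 37 degrees C. DiscoveRx reagent added for 30 - 60 minutes at room temperature; luminescence read.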
# D1 agonist = Allosteric Agonists of the Human D1 Dopamine Receptor: qHTS | D(1A) dopamine receptor (Homo sapiens), P21728 | actives 1% (n = 360,000) | HEK293 T-REx D1 cells, calcium flux, agonist mode | activation, % at 2 µM; in the data active = activation above about 30%; also: 0% is about no effect
#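 Inducible HEK293 T-REx D1 cells, force-coupled to calcium signalling, were plated at 4000 cells/well with tetracycline and held overnight at 30 C. After no-wash calcium dye loading, compound-evoked calcium rise over 180 s flagged agonists.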
# Active calls of the source: *; ? = inconclusive; . = no result shown. The list is not random: actives were taken first. Their share in the collection is about 6.1%.
SMILES,D1 antag,D3 antag,ERG-DNA inh,D1 potentiator,DRD3 agonist,D1 agonist
CCC1(C)Cc2c(C#N)c(N)n(-c3ccccc3)c(=S)c2CO1 (stereo not drawn),-8,-5,-2%,1,1,3
CCC1Sc2ccc(S(=O)(=O)Nc3cc(OC)cc(OC)c3)cc2NC1=O (stereo not drawn),37,19,4%,-1,1,1
CC(OC(=O)Cn1cc(C(F)(F)F)ccc1=O)C(=O)N(C)c1ccccc1 (stereo not drawn),.,-9,0%,.,-3,.
CS(=O)(=O)Nc1ccc(-c2n[nH]c(=S)n2-c2ccccc2)cc1,-1,-23,.,-1,-9,3
CN(CCOc1ccc(Cl)cc1)Cc1cccc(S(=O)(=O)N(C)C)c1,15,-5,2%,-4,47*,4
CC(C)=CC1C=C(C)C(C)C2C(=O)NNC(=O)C12 (stereo not drawn),7,-97*,.,-4,2,4
COc1ccc2c(c1)CC(C(=O)NCCN1CCN(c3cccc(C)c3C)CC1)CO2 (stereo not drawn),-14,.,-2%,-4,47*,12
N#CC1(NC(=O)COC(=O)c2ccccc2[N+](=O)[O-])CCCCC1,5,-11,-3%,-8,3,1
CC(CC(=O)N1CCN(c2ccccc2F)CC1)c1ccccc1 (stereo not drawn),-32*,9,-9%,2,1,4
CN1C(=O)/C(=C/c2ccc(O)c([N+](=O)[O-])c2)NC1=S,7,-74*,-3%,-4,-15,0
N#Cc1cnc(SCC(=O)N2CCCCC2)nc1N,.,14,0%,.,5,.
CCOC(=O)N1CCC(NC(=O)C2CCN(Cc3nc(-c4ccc(CC)cc4)oc3C)CC2)CC1,.,9,11%,.,5,.
S=c1[nH]nc(-c2cc(-c3ccccc3)n[nH]2)n1/N=C/c1ccc(Cl)cc1,0,-55*,6%,-2,-17,-1
Cc1cccc(C)c1NC(=O)C(c1ccccc1OC(F)(F)F)N1CCN(C/C=C/c2ccccc2)CC1 (stereo not drawn),.,-63*,.,.,-15,.
NC(=O)c1cc2ccc(O)cc2oc1=NCc1ccccc1,-17,21,-2%,-8,5,150*
COC(=O)c1sc(C(C)(C)C)cc1CS(=O)(=O)c1ccc(Cl)cc1,-40*,18,3%,-5,-6,2
c1ccc(CCNCCCOc2cccc3ccccc23)cc1,15,-67*,-7%,-5,-17,50*
CN1CCS/C1=C/C=C1/SC(=S)N(Cc2ccccc2)C1=O,-1,?,-28%,-12,-5,55*
CCN(CC)C(=O)CN(c1cc2c(cc1OC)oc1ccccc12)S(=O)(=O)c1ccccc1,-68*,0,2%,-11,-15,2
CCCOc1ccc(C(=O)NNC(=S)NC(=O)c2cccs2)cc1,-26,1,4%,11,-1,104*
O=C(NNC(=O)c1ccc2[nH]c(=O)c(=O)[nH]c2c1)c1cccc(Br)c1,36,-9,3%,0,-6,1
Nc1nc(SCC(=O)NCc2ccccc2)[nH]c(=O)c1NC(=O)c1ccccc1F,-11,-4,11%,2,-1,-1
COc1ccc(NCC(O)Cn2cnc3c2c(=O)n(C)c(=O)n3C)cc1 (stereo not drawn),6,14,-1%,4,-2,2
CCOc1ccc(C(=O)NC2CC3CCCC(C2)N3Cc2ccccc2)cc1 (stereo not drawn),-16,-54*,-3%,-14,-9,5
COc1ccc(/C=N/NC(=O)CSc2ccccn2)cc1OC,-32*,-4,-1%,-8,-9,1
SMILES,D1 antag,D3 antag,ERG-DNA inh,D1 potentiator,DRD3 agonist,D1 agonist
CCOC(=O)C(=O)/C(C#N)=C/Nc1ccccc1,-9,-57*,19%,-10,1,1
CCCOc1ccccc1N/C(N)=N/c1nc(C)cc(C)n1,-59*,-20,-1%,-14,-1,13
COc1cc(C2C(C(C)=O)=C(O)C(=O)N2CCc2c[nH]c3ccccc23)ccc1O (stereo not drawn),-17,-56*,-9%,-6,0,3
CC(=O)Nc1ccc(NS(=O)(=O)c2ccc(Cl)c(C(=O)O)c2)cc1,5,-12,-7%,1,5,4
CC(=O)Nc1cccc(OCC(=O)NS(=O)(=O)c2ccc(C)cc2)c1,-4,19,0%,-1,-28,2
CCOC(=O)c1[nH]c(C)c(C(=O)NCCC2=CCCCC2)c1C,-15,1,-6%,-5,0,1
CCOc1ccc(CCNC(=O)COC(=O)c2ccc(OC(C)C)cc2)cc1OCC,-17,-53*,0%,-8,1,7
Cc1ccc(NC(=O)c2nc(S(=O)(=O)Cc3ccccc3C)ncc2Cl)cc1C,-40*,-74*,3%,-9,-32,3
N#Cc1cn(CC(=O)N2CCc3ccccc3C2)c2ccccc12,-12,-53*,0%,-4,-10,7
Cc1ccc(CC(=O)NCCS(=O)c2ccc(Cl)cc2)cc1 (stereo not drawn),-4,0,-1%,1,1,3
Cc1cc(CNC(=O)Cc2ccc(F)cc2)c2ccccc2n1,-3,10,0%,-6,0,1
COc1ccnc(CSC(N)=Nc2ccccc2OC)c1,-15,-75*,-7%,-7,-3,2
CC1CCC2(CC1)NC(=O)N(CC(=O)NC(C)c1ccc(F)c(F)c1)C2=O (stereo not drawn),-35*,-2,-16%,-4,1,1
COc1cccc(N2CC(NC(=O)C(c3ccccc3)c3ccccc3)CC2=O)c1 (stereo not drawn),.,.,2%,1,-6,-1
